# The list is not random: actives were taken first. Their share in the collection is about 9.2%.
# ELG1 DNA repair: qHTS screen for small molecules that inhibit ELG1-dependent DNA repair in human embryonic kidney (HEK293T) cells expressing luciferase-tagged ELG1; HEK293T ELG1-luciferase reporter, luminescence, 16 h; DNA damage induced by 5-fluorouridine; Potency, µM (doses to about 46.1 µM), for inactives: at the top dose activity change, negative = inhibition, hits mostly inhibitors; 330,000 compounds, 2.3% hits; further: on the % scale 0 is the no-effect control and ±100 the full control effect; nearly all actives have a fitted effect of over 55% in size
#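 5-Fluorouridine DNA damage + compound/DMSO, 2,000 cells/well, 16 h, 37 °C/5% CO2. ONE-Glo, 30 min RT, luminescence. Readout = decrease in reporter signal.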
# ELG1 genotox: qHTS screen for small molecules that induce genotoxicity in human embryonic kidney (HEK293T) cells expressing luciferase-tagged ELG1 | HEK293T ELG1-luciferase reporter, luminescence, 16 h | Potency, µM (top dose mostly 46 µM), for inactives: top-dose activity change, positive = activation, usual class: activators | 330,000 compounds, 1.3% hits | AID 504466, 2011; further: % of control where 0% means no effect; nearly all actives have a fitted effect of over 60% in size
#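 Luminescence read-out: rising ELG1-luciferase signal, reflecting elevated ELG1 protein under genetic stress, flags genotoxic compounds. Cells were treated for 16 hr at 37 °C before ONE-Glo detection.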
# Rab9 promoter act: qHTS Assay for Rab9 Promoter Activators; Huh7 Rab9 promoter-luciferase reporter, luminescence, 24 h; Potency, µM (titrated, usually from 9.22 µM), inactives show at the highest dose activation, negative = inhibition, most hits filed as activators; 320,000 compounds, 2.8% hits; AID 485297, 2010; further: % of control where 0% means no effect; nearly all actives have a fitted effect of over 60% in size
#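 Quantitative HTS format; Huh7 Rab9-luciferase reporter cells (1500/well) receive compound 2 h post-plating, incubate 24 h at 37 °C, then get luciferase reagent for 10 min before luminescence reading.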
# NPC1 prom act: qHTS Assay for NPC1 Promoter Activators | 320,000 compounds, 2.4% hits | AID 485313, 2010 | Huh7 NPC1 promoter luciferase reporter, 24 h | Potency, µM (series often up to 9.22 µM), for the others: top-dose activation, hits mostly activators; further: % of control where 0% means no effect; nearly all actives have a fitted effect of over 60% in size
#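 NPC1 promoter–luciferase Huh7 cells; 24 h compound; luminescence.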
# SMN2 splice up: qHTS Assay for Enhancers of SMN2 Splice Variant Expression | 210,000 compounds, 2.8% hits | HEK293 SMN2-luciferase splicing reporter, luminescence, 30-36 h | Potency, µM (titrated, usually from 46.1 µM), inactives show top-dose activity change, positive = activation, hits mostly activators; further: % of control where 0% means no effect; nearly all actives have a fitted effect of over 55% in size
#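 HEK293 cells carry an SMN2 […]–luciferase reporter in which exon 7 inclusion puts luciferase in frame. Cells were plated 10-12 h before compound addition, then incubated 30-36 h at 37C. ONE-Glo luminescence was read; sodium butyrate at 4.5 mM final served as control.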
# FLuc modulator: qHTS profiling assay for firefly luciferase inhibitor/activator using purifed enzyme and Km concentrations of substrates (counterscreen for miR-21 project) | Luciferin 4-monooxygenase (Photinus pyralis), P08659 | purified FLuc, Km substrates, luminescence inhibition | Potency, µM (top dose mostly 57.5 µM), without a hit: top-dose activity change, negative = inhibition, most hits filed as inhibitors | 360,000 compounds, 6.9% hits | AID 588342, 2011;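 further: plate controls were vehicle for no effect and reference inhibitor for full effect; nearly all actives have a fitted effect of over 55% in size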
# Target sequence (P08659 whole entry, looked up): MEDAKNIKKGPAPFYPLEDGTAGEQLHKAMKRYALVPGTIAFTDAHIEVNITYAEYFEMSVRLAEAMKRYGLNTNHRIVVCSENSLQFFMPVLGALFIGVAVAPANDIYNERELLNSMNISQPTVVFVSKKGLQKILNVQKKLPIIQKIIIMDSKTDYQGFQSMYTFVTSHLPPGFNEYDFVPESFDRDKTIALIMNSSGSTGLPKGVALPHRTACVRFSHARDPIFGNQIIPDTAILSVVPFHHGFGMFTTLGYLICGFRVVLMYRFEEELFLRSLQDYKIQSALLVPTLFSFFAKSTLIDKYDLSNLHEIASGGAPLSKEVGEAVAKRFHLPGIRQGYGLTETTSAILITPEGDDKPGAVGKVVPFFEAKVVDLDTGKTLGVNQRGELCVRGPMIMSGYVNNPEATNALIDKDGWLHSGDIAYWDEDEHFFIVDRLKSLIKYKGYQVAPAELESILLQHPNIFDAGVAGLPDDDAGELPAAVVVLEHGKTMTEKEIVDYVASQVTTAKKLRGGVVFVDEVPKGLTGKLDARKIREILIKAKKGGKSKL
#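 Biochemical qHTS of compounds, final roughly 60 µM downward over six points, against 10 nM purified firefly luciferase using Km concentrations of substrates (10 uM D-luciferin, 10 uM ATP) in Tris acetate pH 7.5 buffer; luminescence output.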
# Numbers without * were called inactive; ? = inconclusive; . = no result shown; [ ] = another dose, or the depositor's remark. The call rests on the fitted dose curve; in most records, active means well fitted curve in the direction sought with a large enough effect; inconclusive means small, poorly fitted or top-dose-only effect, or another doubt; inactive means no such curve, though single readings can be large; an effect the other way counts as inactive or inconclusive. Potency means the concentration at half of the fitted maximal effect.
SMILES,ELG1 DNA repair,ELG1 genotox,Rab9 promoter act,NPC1 prom act,SMN2 splice up,FLuc modulator
CCc1ccc(NC(=O)c2cccc(N3CCCS3(=O)=O)c2)cc1,.,.,.,.,.,12µM*
CCOc1ccccc1CNC(=O)c1cc(-c2ccc(Cl)s2)nc2ccccc12,.,.,.,.,9%,-9%
COc1cccc(NC(=O)c2cc([N+](=O)[O-])ccc2NC(=O)CNCC2CCCO2)c1 (centres undefined),9.2µM*,-10%,-11%,7%,4%,-3%
Clc1ccc(CNc2ncnc3onc(-c4ccc(Cl)cc4)c23)cc1,.,.,.,.,-4%,0%
COc1ccc(-c2cc3nnc(-c4ccccc4)nc3s2)cc1,?,?,?,22%,0.71µM*,0.17µM*
COc1cc(/C=C2/C(=O)N(c3ccc(C)c(C)c3)N=C2C)cc([N+](=O)[O-])c1O,-13%,0%,3%,-6%,.,17µM*
CCOCCc1nn2c(=O)cc(COC(=O)c3ccccc3NC(=O)c3cccs3)nc2s1,.,.,.,.,.,-2%
COc1ccc(-c2noc(CNC(=O)c3ccccc3Br)n2)cc1,.,.,.,.,-10%,-1%
COCCC(=O)N1CCC(Oc2ccc(C(=O)NC3CCOC(C)(C)C3)cc2)CC1 (centres undefined),?,2%,-3%,1%,.,1%
Cc1cc(Cl)ccc1NC(=O)CN1C(=O)C(=O)c2ccccc21,.,.,.,.,-9%,8%
CCn1c(O)c(/C=N/N=C/c2ccccc2)c2ccc(C3=NNC(=O)CC3)cc21,26µM*,-2%,0%,-3%,-10%,-18%
Cc1ccc(NC(=O)c2cc(=O)n(Cc3ccccc3)c(=O)[nH]2)cc1C,-10%,0%,1%,-2%,-11%,?
CC1Cc2cc(/C(O)=C3/C(=O)C(=O)N(CCN4CCOCC4)C3c3cccc(O)c3)ccc2O1 (centres undefined),?,25%,0%,-2%,6%,21µM*
O=C(Nc1ccc(C(F)(F)F)cc1)c1ccccc1,?,18%,2.5µM*,2.8µM*,.,?
Cc1cccc(-c2noc(-c3ccc4c(c3)OCO4)n2)c1,10%,3%,-1%,-3%,.,-17%
CCCCOc1ncnc2c1[nH]c1ccc(F)cc12,?,-1%,-25%,-14%,-56%,2.7µM*
CCN(C(=O)c1ccc(N2CC3CC(C2)c2cccc(=O)n2C3)c(NC(=O)c2ccncc2)c1)c1cccc(C)c1 (centres undefined),?,0%,-3%,3%,.,0%
Cc1cnc(NC(=O)c2ccc3ncsc3c2)s1,?,?,0.71µM*,1.3µM*,.,3µM*
Cc1cn2c(=O)cc(COC(=O)c3cccc(NC(=O)COc4ccccc4Cl)c3)nc2s1,.,.,.,.,.,4.8µM*
COc1ccc(-c2cc(-c3ccccc3)no2)cc1,?,?,0.4µM*,0.5µM*,.,0.38µM*
O=C(CSc1nnc(-c2ccccc2)o1)Nc1ccccc1F,?,?,0.0032µM*,23%,0.79µM*,-12%
O=C(C1CCN(S(=O)(=O)c2cccc3cccnc23)CC1)N1CC=C(c2ccccc2)CC1,23µM*,-13%,-5%,-1%,-24%,0%
CCN(C(=O)c1cc2ccccc2oc1=O)c1ccccc1,?,9.2µM*,?,?,-22%,9.5µM*
Cn1c(O)c(C=NCC2CCNCC2)c(=O)n(C)c1=O,4%,-2%,-3%,-5%,-5%,7%
O=C(NC(=S)Nc1ccccc1N1CCCC1)c1ccc(-c2cccc([N+](=O)[O-])c2)o1,15µM*,-5%,15%,-11%,-21%,-3%
SMILES,ELG1 DNA repair,ELG1 genotox,Rab9 promoter act,NPC1 prom act,SMN2 splice up,FLuc modulator
Cc1ccc(N(CC(=O)Nc2ccc(-c3nc4ccc(C)cc4s3)cc2)S(C)(=O)=O)cc1,?,?,?,?,37%,7.6µM*
O=C(/C(=C/c1ccc(Cl)cc1)c1nc2ccccc2[nH]1)c1cccs1,7.3µM*,?,-52%,0%,-75%,?
COc1ccc(-c2ccn(-c3cccc(F)n3)n2)cc1,?,?,2.2µM*,3.2µM*,-55%,15µM*
Cc1cc(NC(=O)CSc2nc3c(cc2C#N)CCCC3)no1,?,?,1.6µM*,2.5µM*,4µM*,?
Cc1ccc(-n2c(=O)c3sccc3n(Cc3cc(=O)n4ccccc4n3)c2=O)cc1F,11%,4%,-1%,-2%,5%,0%
CCOc1ccc(/C=C2\SC(N3CCCCC3)=NC2=O)cc1,11%,4%,-2%,1%,.,?
Oc1ccc(Cl)cc1CNc1ccc(Br)cn1,?,?,1%,0%,.,19µM*
CCOc1cccc(-c2nnc3sc(-c4cccs4)nn23)c1,-13%,5%,6%,-3%,-21%,1%
CCOC(=O)c1c(NC(=O)CSc2ncnc3ccccc23)sc(C(C)=O)c1C,15µM*,-6%,-23%,-13%,-38%,1%
Cc1c2c(=O)n(-c3nc4ccccc4s3)nc-2cc(O)n1Cc1ccccc1,?,-1%,-16%,-5%,.,6.7µM*
CCOC(=O)Cc1csc(NC(=O)c2cc(C)cc(C)c2)n1,0%,-6%,-8%,-2%,-10%,-18%
C[C@H]1CN=C(N(C)C)N1CCCC1CCCCC1,?,-2%,-7%,-8%,.,4%
Cc1cccc(/C=C2\CCC(C3CCCC3)C2=O)c1 (centres undefined),?,?,21%,24%,-6%,4.8µM*
COC(=O)c1ccccc1S(=O)(=O)Oc1ccc(-c2ccc(C(=O)O)cc2)cc1,8%,3%,6%,11%,.,-14%
CN(C(=O)C1=CC(c2ccc3c(c2)OCO3)=NS(=O)(=O)N1C)c1ccccc1,.,.,.,.,.,-6%
COc1ccc(-c2nn(-c3ccccc3)cc2C(=O)Nc2cccc(S(=O)(=O)NC3=NCCC3)c2)cc1,23µM*,-4%,.,.,.,.
O=C(O)CC[C@]1(C(=O)O)CCC(=O)c2ccccc21,.,.,.,.,2%[9.22 µM],.
Cc1nc(-c2ccc(NC(=O)c3ccc(Br)o3)cc2)cs1,?,2.9µM*,0.79µM*,1.8µM*,.,1.5µM*
COc1ccccc1CNC(=O)c1ccc2c(c1)nc(C)n2-c1cccc(C)c1,.,.,.,.,.,-14%
O=C(/C=C/c1ccc2c(c1)OCO2)c1ccccc1,.,.,.,.,1%,.
Cn1c(N)c(S(=O)(=O)N2CCN(Cc3ccccc3)CC2)c(=O)n(C)c1=O,-12%,0%,-3%,-2%,-9%,0%
Cc1ccc(-n2cc(-c3ccccc3)[nH]c2=O)cc1F,?,?,3.2µM*,3.2µM*,25µM*,?
O=[N+]([O-])c1cccc(-n2nnnc2CN2CCCC2)c1,3%,3%,1%,-5%,.,-2%
CCOc1ccc(OCC)c(NC(=O)CN2CCN(CC(=O)NC(C)C)CC2)c1,?,-5%,9%,9%,.,-4%
CCOC(=O)c1sc(NC(=O)Nc2ccccc2)cc1C,?,?,0.71µM*,1.3µM*,3.2µM*,0.48µM*

# Screening data (PubChem)
